# Measured values as given in PubChem BioAssay (NCATS).
# Where “and” joins values, the source holds several entries; their conditions need not be identical. Identical values can stand only once. Values without a mark were called inactive. Inconclusive results are not listed. A call without a number means that no potency is given here. Calls of active or inactive are those of the source. Unless noted, calls follow the shape of the dose curve; as a rule, active = well fitted curve in the direction sought with a large enough effect; inconclusive = small, poorly fitted or top-dose-only effect, or another doubt; inactive = no such curve, though single readings can be large; an effect the other way counts as inactive or inconclusive.
# What was measured:
# [1] = system: MKL-2; test: qHTS assay to identify novel small-molecules to repurpose for Merkel cell carcinoma treatment (AID 1296009); conditions: MCC and control cell lines, CellTiter-Glo viability, 72 h; series mostly up to 46 µM; also: nearly all actives have a fitted effect of over 60% in size; also: potency is read from the fitted curve at half-maximal effect
# In short: (§1)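 Cell viability, measured as CellTiter-Glo luminescence, was normalized between DMSO and no-cell wells. The cells had been exposed to 8- or 11-point compound dilutions for 72 hr at 37 degree celsius.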
# [2] = system: UISO; test: as above; conditions: MCC and control cell lines, CellTiter-Glo viability, 72 h; series mostly up to 46 µM
# In short: as §1
# [3] = system: WaGa; test: as above; conditions: MCC and control cell lines, CellTiter-Glo viability, 72 h; series mostly up to 46 µM
# In short: as §1
# [4] = system: C33A; test: Primary qHTS to identify gynecologic anti-cancer compounds using libraries of approved drugs and bioactive compounds (AID 1345084); conditions: Gynecologic cancer cell panel viability, ATPlite luminescence, 48 h; series mostly up to 57.5 µM; also: nearly all actives have a fitted effect of over 55% in size; also: potency is read from the fitted curve at half-maximal effect
# In short: (§2)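 Cells, 1,000 per well, were allowed to settle for 16 h at 37 C before compound addition. Five concentrations were tested for 48 h, and viability was read by ATPlite luminescence after 15 min at room temperature.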
# [5] = system: CASKI; test: as above; conditions: Gynecologic cancer cell panel viability, ATPlite luminescence, 48 h; series mostly up to 57.5 µM
# In short: as §2
# [6] = system: Es-2; test: as above; conditions: Gynecologic cancer cell panel viability, ATPlite luminescence, 48 h; series mostly up to 57.5 µM
# In short: as §2
# [7] = system: HeLa; test: as above; conditions: Gynecologic cancer cell panel viability, ATPlite luminescence, 48 h; series mostly up to 57.5 µM
# In short: as §2
# [8] = system: Hek293T; test: as above; conditions: Gynecologic cancer cell panel viability, ATPlite luminescence, 48 h, control line for the selectivity index; series mostly up to 57.5 µM
# In short: as §2
# [9] = system: JEG-3; test: as above; conditions: Gynecologic cancer cell panel viability, ATPlite luminescence, 48 h; series mostly up to 57.5 µM
# In short: as §2
# [10] = system: OV90; test: as above; conditions: Gynecologic cancer cell panel viability, ATPlite luminescence, 48 h; series mostly up to 57.5 µM
# In short: as §2
# [11] = system: PA-1; test: as above; conditions: Gynecologic cancer cell panel viability, ATPlite luminescence, 48 h; series mostly up to 57.5 µM
# In short: as §2
# [12] = system: SKOV3; test: as above; conditions: Gynecologic cancer cell panel viability, ATPlite luminescence, 48 h; series mostly up to 57.5 µM
# In short: as §2
# [13] = system: Tov-21-G; test: as above; conditions: Gynecologic cancer cell panel viability, ATPlite luminescence, 48 h; series mostly up to 57.5 µM
# In short: as §2
# [14] = system: Tov112D; test: as above; conditions: Gynecologic cancer cell panel viability, ATPlite luminescence, 48 h; series mostly up to 57.5 µM
# In short: as §2
# [15] = Drug repurposing screens with cells derived from glioblastoma tumor samples (AID 1345199); conditions: GBM patient neurospheres viability, ATP luminescence, 48 h; also: nearly all actives have a fitted effect of over 40% in size; also: potency is read from the fitted curve at half-maximal effect
# In short: (§3)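 Primary testing used CD133+ neurospheres from four GBM patients, seven concentrations, 48 h exposure and ATP-based viability; confirmation added three slower-growing patient lines.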
# [16] = system: astro; test: as above; conditions: viability, ATP luminescence, 48 h; series mostly up to 45.9 µM
# In short: as §3
# [17] = system: CAOV3; test: Primary qHTS to identify gynecologic anti-cancer compounds using libraries of approved drugs and bioactive compounds (AID 1345084); conditions: Gynecologic cancer cell panel viability, ATPlite luminescence, 48 h; series mostly up to 57.5 µM; also: nearly all actives have a fitted effect of over 55% in size; also: potency is read from the fitted curve at half-maximal effect
# In short: as §2
# [18] = biological target: Nuclear receptor subfamily 1 group I member 2 (Rattus norvegicus) (UniProt Q9R1A7); test: qHTS assay for small molecule activators of the rat pregnane X receptor (rPXR) signaling pathway (AID 651751; call rule not given here); conditions: rPXR reporter cells, luciferase (One-Glo), 24 h
# Chain of Nuclear receptor subfamily 1 group I member 2 (Rattus norvegicus) (Q9R1A7 whole entry, looked up): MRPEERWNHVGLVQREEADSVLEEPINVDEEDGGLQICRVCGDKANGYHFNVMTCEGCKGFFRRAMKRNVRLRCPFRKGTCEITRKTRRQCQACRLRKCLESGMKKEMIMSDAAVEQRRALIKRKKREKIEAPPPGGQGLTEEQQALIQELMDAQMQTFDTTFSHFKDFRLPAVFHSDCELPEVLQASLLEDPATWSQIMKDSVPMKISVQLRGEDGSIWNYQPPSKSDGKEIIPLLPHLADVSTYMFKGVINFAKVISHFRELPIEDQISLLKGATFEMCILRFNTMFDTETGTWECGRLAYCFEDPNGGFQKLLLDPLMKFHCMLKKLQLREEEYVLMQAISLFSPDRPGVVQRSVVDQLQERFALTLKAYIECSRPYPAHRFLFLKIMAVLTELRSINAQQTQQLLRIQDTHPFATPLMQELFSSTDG
# [19] = qHTS assay for small molecule activators of the human pregnane X receptor (PXR) signaling pathway (AID 720659; call rule not given here)
# [20] = at 45.9 µM (top of the series), tumour line B
# [21] = at 45.9 µM (top of the series), tumour line D
# [22] = at 46.1 µM (top of the series), tumour line C
# [23] = at 46 µM (top of the series), tumour line A
# [24] = at 21.2 µM (top of the series), tumour line B
compound,measurement,setting,value
Cc1cc(O)c(C(C)C)cc1Cl,Potency,[1],inactive
same,Potency,[2],inactive
same,Potency,[3],inactive
same,Potency,[4],inactive
same,Potency,[5],inactive
same,Potency,[6],inactive
same,Potency,[7],inactive
same,Potency,[8],inactive
same,Potency,[9],inactive
same,Potency,[10],inactive
same,Potency,[11],inactive
same,Potency,[12],inactive
same,Potency,[13],inactive
same,Potency,[14],inactive
same,"activity, negative = cell killing",[15]; [20],-5.69%
same,"activity, negative = cell killing",[15]; [21],-7.04%
same,"activity, negative = cell killing",[15]; [22],8.96%
same,Potency,[16],inactive
CCCCCCCCCCCCCCCCCC(=O)OCC(O)CO (stereo not given),Potency,[1],inactive
same,Potency,[2],inactive
same,Potency,[3],inactive
same,Potency,[4],inactive
same,Potency,[17],inactive
same,Potency,[5],inactive
same,Potency,[6],inactive
same,Potency,[7],inactive
same,Potency,[8],inactive
same,Potency,[9],inactive
same,Potency,[10],inactive
same,Potency,[12],inactive
same,Potency,[13],inactive
same,Potency,[14],inactive
same,"activity, negative = cell killing",[15]; [20],-5.26%
same,"activity, negative = cell killing",[15]; [21],-15.3%
same,"activity, negative = cell killing",[15]; [22],1%
C#C[C@]1(O)CC[C@H]2[C@@H]3CCC4=CC(=O)CC[C@@H]4[C@H]3CC[C@@]21C,Potency,[1],inactive
same,Potency,[2],inactive
same,Potency,[3],inactive
same,Potency,[4],inactive
same,Potency,[17],inactive
same,Potency,[5],inactive
same,Potency,[6],inactive
same,Potency,[7],3.55 µM (active)
same,Potency,[8],inactive
same,Potency,[9],inactive
same,Potency,[11],17.8 µM (active)
same,Potency,[12],inactive
same,Potency,[13],inactive
same,Potency,[14],inactive
same,"activity, negative = cell killing",[15]; [20],-9.83%
same,"activity, negative = cell killing",[15]; [21],3.81%
same,"activity, negative = cell killing",[15]; [22],-18.8%
CN=C(NC#N)NCCSCc1csc(N=C(N)N)n1,Potency,[1],inactive
same,Potency,[2],inactive
same,Potency,[3],inactive
same,Potency,[4],inactive
same,Potency,[17],inactive
same,Potency,[5],inactive
same,Potency,[6],inactive
same,Potency,[7],inactive
same,Potency,[9],inactive
same,Potency,[10],inactive
same,Potency,[11],inactive
same,Potency,[12],inactive
same,Potency,[13],inactive
same,Potency,[14],inactive
same,"activity, negative = cell killing",[15]; [20],-9.85%
same,"activity, negative = cell killing",[15]; [21],14.9%
same,"activity, negative = cell killing",[15]; [23],-18.5%
same,"activity, negative = cell killing",[15]; [22],-6.9%
same,Potency,[16],inactive
Cc1cccn2c(=O)c(-c3nnn[nH]3)cnc12,Potency,[1],inactive
same,Potency,[2],inactive
same,Potency,[3],inactive
same,Potency,[4],inactive
same,Potency,[17],inactive
same,Potency,[5],inactive
same,Potency,[6],inactive
same,Potency,[7],inactive
same,Potency,[9],inactive
same,Potency,[10],inactive
same,Potency,[11],inactive
same,Potency,[12],inactive
same,Potency,[13],inactive
same,Potency,[14],inactive
same,"activity, negative = cell killing",[15]; [20],-8.75%
same,"activity, negative = cell killing",[15]; [21],-11.1%
same,"activity, negative = cell killing",[15]; [23],-23.8%
same,"activity, negative = cell killing",[15]; [22],-18.6%
same,Potency,[16],inactive
CCCCCCc1ccc(O)cc1O,Potency,[1],inactive
same,Potency,[2],inactive
same,Potency,[3],inactive
same,Potency,[4],inactive
same,Potency,[17],inactive
same,Potency,[5],inactive
same,Potency,[6],inactive
same,Potency,[7],inactive
same,Potency,[8],inactive
same,Potency,[9],inactive
same,Potency,[10],inactive
same,Potency,[11],inactive
same,Potency,[12],inactive
same,Potency,[13],inactive
same,Potency,[14],inactive
same,"activity, negative = cell killing",[15]; [20],-28.1%
same,"activity, negative = cell killing",[15]; [22],-19.2%
same,Potency,[15]; tumour line A,10 µM (active)
same,max response,[18],-4.98% and -0.286%
same,outcome,[19],inactive
CC[N+](CC)(CCNC(=O)C(=O)NCC[N+](CC)(CC)Cc1ccccc1Cl)Cc1ccccc1Cl,Potency,[1],inactive
same,Potency,[2],inactive
same,Potency,[3],inactive
same,Potency,[4],inactive
same,Potency,[5],inactive
same,Potency,[6],inactive
same,Potency,[7],inactive
same,Potency,[8],inactive
same,Potency,[9],inactive
same,Potency,[10],inactive
same,Potency,[11],inactive
same,Potency,[12],inactive
same,Potency,[13],inactive
same,Potency,[14],inactive
same,"activity, negative = cell killing",[15]; [20],-6.34%
same,"activity, negative = cell killing",[15]; [21],-19.6%
same,"activity, negative = cell killing",[15]; [23],-23.4%
same,"activity, negative = cell killing",[15]; [22],15.3%
same,Potency,[16],inactive
C[C@@H](CN(C)C)CN1c2ccccc2Sc2ccccc21,Potency,[1],23.7 µM (active)
same,Potency,[2],inactive
same,Potency,[3],inactive
same,Potency,[4],inactive
same,Potency,[17],inactive
same,Potency,[5],inactive
same,Potency,[6],inactive
same,Potency,[7],inactive
same,Potency,[8],inactive
same,Potency,[9],inactive
same,Potency,[11],inactive
same,Potency,[12],17.8 µM (active)
same,Potency,[13],inactive
same,Potency,[14],inactive
same,"activity, negative = cell killing","[15]; at 20 µM (top of the series), tumour line C",31.6%
same,"activity, negative = cell killing",[15]; [24],-28.5%
same,Potency,[15]; tumour line A,8.91 µM (active)
same,Potency,[16],inactive
C[C@]12CC[C@H]3[C@@H](CCC4=CC(=O)CC[C@@]43C)[C@@H]1CC[C@@H]2C(=O)CO,Potency,[1],inactive
same,Potency,[2],inactive
same,Potency,[3],inactive
same,Potency,[4],inactive
same,Potency,[17],inactive
same,Potency,[5],inactive
same,Potency,[6],inactive
same,Potency,[7],3.55 µM (active)
same,Potency,[8],inactive
same,Potency,[9],inactive
same,Potency,[10],inactive
same,Potency,[11],22.4 µM (active)
same,Potency,[13],inactive
same,Potency,[14],inactive
same,"activity, negative = cell killing",[15]; [24],-21.2%
same,"activity, negative = cell killing","[15]; at 21.2 µM (top of the series), tumour line D",-27.5%
same,Potency,[16],inactive
CC(=O)OCC(=O)NCCCOc1cccc(CN2CCCCC2)c1,Potency,[1],inactive
same,Potency,[2],inactive
same,Potency,[3],inactive
same,Potency,[4],inactive
same,Potency,[17],inactive
same,Potency,[5],inactive
same,Potency,[6],inactive
same,Potency,[7],inactive
same,Potency,[8],inactive
same,Potency,[9],inactive
same,Potency,[10],inactive
same,Potency,[11],inactive
same,Potency,[13],inactive
same,Potency,[14],inactive
same,"activity, negative = cell killing",[15]; [20],0.906% and -1.58%
same,"activity, negative = cell killing",[15]; [21],-12.4% and -6.14%
same,"activity, negative = cell killing",[15]; [23],-17.5%
same,"activity, negative = cell killing",[15]; [22],-13.4% and 4.52%
same,Potency,[16],inactive
CC(C)COC(=O)c1ccc(N)cc1,Potency,[1],inactive
same,Potency,[2],inactive
same,Potency,[3],inactive
same,Potency,[4],inactive
same,Potency,[17],inactive
same,Potency,[5],inactive
same,Potency,[6],inactive
same,Potency,[7],inactive
same,Potency,[8],inactive
same,Potency,[9],inactive
same,Potency,[10],inactive
same,Potency,[11],inactive
same,Potency,[13],inactive
same,Potency,[14],inactive
same,"activity, negative = cell killing",[15]; [20],-9.56%
same,"activity, negative = cell killing",[15]; [21],-18.7%
same,"activity, negative = cell killing",[15]; [22],-7.77%
same,Potency,[16],inactive
Oc1cc(O)c2c(c1)O[C@H](c1ccc(O)c(O)c1)[C@H](O)C2,Potency,[1],inactive
same,Potency,[2],inactive
same,Potency,[3],inactive
same,Potency,[4],inactive
same,Potency,[5],inactive
same,Potency,[6],inactive
same,Potency,[7],inactive
same,Potency,[8],inactive
same,Potency,[9],inactive
same,Potency,[10],inactive
same,Potency,[11],inactive
same,Potency,[12],inactive
same,Potency,[13],inactive
same,Potency,[14],inactive
same,"activity, negative = cell killing",[15]; [20],-5.02%
same,"activity, negative = cell killing",[15]; [21],-9.16%
same,"activity, negative = cell killing",[15]; [23],-28.5%
same,"activity, negative = cell killing",[15]; [22],-2.43%
same,Potency,[16],inactive
